Measured values taken from the supplement of paper PMC6555819.

Columns and labels:
Assay in all cases: PBM binding z-score (relative to random genomic background probes); higher = stronger binding; sequences stand for … in GC…GCGATTGACAGCGTAGAATGAAGG
[1] = tested on: FXR:RXRa (NR concentration 270 nM, RXRa partner concentration 90 nM)
Method in brief: (§1)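 The probes on custom Agilent 4×180K protein-binding microarrays were double-stranded, with 34-nt variable regions bearing direct-repeat seeds, single-nucleotide variants, half-site ablations and random human genomic background sequences. Incubation lasted 1 h with ligand-free nuclear receptor dimers in PBS pH 7.4, 2% milk, 0.02% Triton X-100, 1 mM DTT, 0.2 mg/mL BSA and 0.4 mg/ml salmon testes DNA. Antibodies against each partner (one per run) detected bound dimers, and fluorescence scans were regression-normalized. Binding z-scores take the random background probes as reference.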

[2] = tested on: LXRa:RXRa (NR concentration 270 nM, RXRa partner concentration 90 nM)
Method in brief: as §1

[3] = tested on: LXRa homodimer (NR concentration 270 nM)
Method in brief: as §1

[4] = tested on: LXRb:RXRa (NR concentration 270 nM, RXRa partner concentration 90 nM)
Method in brief: as §1

[5] = tested on: LXRb homodimer (NR concentration 270 nM)
Method in brief: as §1

[6] = tested on: PPARa:RXRa (NR concentration 270 nM, RXRa partner concentration 90 nM)
Method in brief: as §1

[7] = tested on: PPARg:RXRa (NR concentration 180 nM, RXRa partner concentration 90 nM)
Method in brief: as §1

[8] = tested on: PPARg:RXRa 270nM:90nM, anti-RXR (NR concentration 270 nM, RXRa partner concentration 90 nM)
Method in brief: as §1

[9] = tested on: PPARg:RXRa 30nM:10nM, anti-RXR (NR concentration 30 nM, RXRa partner concentration 10 nM)
Method in brief: as §1

[10] = tested on: PPARg:RXRa 90nM:30nM, anti-RXR (NR concentration 90 nM, RXRa partner concentration 30 nM)
Method in brief: as §1

Row | Sequence | PBM binding z-score [1] | PBM binding z-score [2] | PBM binding z-score [3] | PBM binding z-score [4] | PBM binding z-score [5] | PBM binding z-score [6] | PBM binding z-score [7] | PBM binding z-score [8] | PBM binding z-score [9] | PBM binding z-score [10]
1 | TAGCCTAGGTCATGCGCGCCAGTATAGTGTCGGC | 4.7 | 3.47 | 0.451 | 2.36 | 0.289 | 3.98 | 2.68 | 2.89 | 0.197 | 1.79
2 | GCTGCTCGGTCAGGTTGGTCAGCTAACGGGTACG | -0.343 | -0.331 | -0.448 | -0.697 | -0.583 | -0.536 | -0.75 | -0.709 | -0.71 | -1.1
3 | TCTGCTAGGTCAATTGGTCAGCTAACGAGCTGCC | 2.99 | 2.31 | -0.37 | 1.44 | 0.648 | 3.04 | 1.76 | 2.76 | 1.64 | 2.31
4 | CAAACTAGGTCACCAGAAGGTCAAAGTCCGCATG | 6.14 | 6.04 | 4.65 | 5.24 | 1.41 | 6.22 | 9.74 | 7.94 | 6.18 | 7.98
5 | TGTCAAAGTTCAATGGTAACGTAAGTATCCACAC | 5.2 | 5.16 | 2.81 | 3.03 | 0.934 | 4.31 | 6.86 | 6.53 | 4.18 | 6.12
6 | AGTAAAAGTTCATCTAGGTAACGTAAGATATGCT | 6.26 | 5.78 | 5.21 | 3.31 | 1.71 | 4.42 | 3.98 | 3.88 | 1.55 | 2.54
7 | ATCGAAAGGTCGCCGAGGTGAGTATACACCGTTT | 5.1 | 3.88 | 0.0507 | 3.11 | 0.601 | 5.12 | 3.84 | 4.39 | 1.55 | 2.85
8 | ATCGAAAGGTCGACGTGGTGAGTATACACCGTTT | 4.21 | 3.3 | 0.0877 | 2.49 | 0.332 | 4.08 | 2.08 | 2.66 | 1.01 | 1.77
9 | ATCTCTAGGTAAAAGTGCAGTGAATCCCGAGGAT | 0.179 | -0.141 | -0.393 | 0.0767 | 0.339 | 2.81 | 4.31 | 5.78 | 3.66 | 6.27
10 | ATATGTAGGTTAACGGGTCATTCAGTTTGCGCAT | 2.83 | 3.03 | 1.03 | 3.05 | 0.599 | 5.14 | 7.84 | 6.45 | 4.4 | 6.25
11 | AGAATGAGGTTAGGATCAGGGAAACAGAATACAT | 0.875 | 0.506 | -0.0173 | 1.16 | 0.0197 | 2.19 | 1.11 | 1 | 0.649 | 0.78
12 | ACAGACAGGTGATGGAGGTAACTCAGGCTATCAT | -0.104 | -0.199 | -0.062 | -0.121 | -0.598 | 0.109 | 0.789 | -0.241 | -0.252 | -0.291
13 | ACAGACAGGTGTTGAAGGTAACTCAGGCTATCAT | -0.0696 | -0.375 | -0.136 | -0.298 | -0.389 | -0.0786 | 0.432 | -0.232 | -0.26 | -0.54
14 | ATCTCTAGGTAACCAAGTTCAGTTAATGCCGAAC | 0.988 | 1.26 | 1.38 | 1.11 | 0.875 | 1.31 | 0.806 | 1.1 | 0.448 | 0.659
15 | CGTCGAAGGTCATAGGAGGTCAGTGAAGACAGAT | 7.63 | 7.68 | 5.14 | 6.27 | 0.859 | 5.98 | 5.54 | 6.05 | 3.04 | 4.92
16 | TCTTGTAGATCAACAGGAGGTCAAGAAAGATCGA | 2.21 | 3.53 | 3.02 | 3.32 | 0.366 | 3.71 | 1.04 | 2.25 | 2.55 | 2.35
17 | AGAATGAGGTTACCGAAGATCAGGGAAACGCTTG | 2.18 | 4.55 | -0.477 | 2.19 | -0.522 | 3.81 | 2.86 | 3.26 | 1.19 | 2.55
18 | TCTAGCCGGCCAGAGGGTCACTCAAGAGGTACGG | 1.12 | 0.885 | -0.666 | 1.07 | -1.11 | 2.03 | 0.575 | 1.57 | 1.39 | 1.44
19 | ACAGACAGGTGATGAAGGTAACTCACGCTATCAT | -0.0545 | 0.135 | -0.0211 | 0.0443 | -0.474 | 0.247 | 0.81 | 0.393 | 0.232 | -0.0255
20 | AGTCAAAGTTCACCTAGGTAACGTAAGATATGCT | 6.25 | 5.63 | 3.58 | 3.92 | 1.2 | 4.94 | 7.15 | 6.41 | 3.81 | 5.63
21 | ATCGAAAGGTCGAGAGGTGAGTATACAGAAAGGC | 4.46 | 3.02 | -0.0292 | 2.63 | 0.274 | 4.33 | 3.42 | 3.44 | 1.69 | 2.47
22 | CTCGAAAGGTCGGTTGAGGCGAGTATACGGATAA | 1.49 | 1.17 | -0.238 | 0.925 | -0.22 | 2.11 | 0.256 | 0.752 | -0.191 | 0.269

Row | Sequence | PBM binding z-score [1] | PBM binding z-score [2] | PBM binding z-score [3] | PBM binding z-score [4] | PBM binding z-score [5] | PBM binding z-score [6] | PBM binding z-score [7] | PBM binding z-score [8] | PBM binding z-score [9] | PBM binding z-score [10]
23 | CAGCCTAGGACAGGGCCAGTATAGGAGGAACGTT | -0.452 | -0.926 | -0.352 | -0.799 | -0.979 | -0.804 | 0.36 | -0.522 | -0.216 | -0.473
24 | CGTCCAAGGTCAGCAGGTCAGCGAAAGCGACGTG | 6.11 | 4.35 | 0.407 | 3.19 | -0.541 | 4.9 | 4.79 | 4.99 | 1.45 | 3.69
25 | CAAACTGGGTCAAAGGTCAAAGTCGAGCCAACCA | 7.83 | 7.07 | 4.88 | 6.89 | 2.4 | 7.41 | 14.1 | 11.2 | 13.5 | 13
26 | AGAATGAGGTTAAGATCAGGGATACAGAATACAT | 2.25 | 1.75 | 0.0573 | 1.78 | 0.0208 | 3.7 | 2.77 | 2.46 | 0.866 | 1.71
27 | CTCGAAAGGTCGGTTGAGGTGTGTATACGGATAA | 1.83 | 1.28 | -0.285 | 1.05 | 0.0615 | 2.13 | 0.162 | 0.619 | -0.0568 | 0.492
28 | CAAACTAGGTCAAAAGTCAAAGTCGAGCCAACCA | 4.73 | 3.95 | 0.814 | 2.97 | 0.644 | 6.39 | 11.9 | 9.92 | 9.77 | 11
29 | CATACAGGGTCAGCTAGGCCAGATTAGGGACGGC | 4.11 | 2.99 | -0.059 | 2.4 | 0.391 | 4.38 | 3.11 | 2.96 | 0.713 | 1.62
30 | CGTACTAGGTCATTGACAGGACAGTGAATAGTAA | 4.65 | 3.15 | 0.997 | 2.29 | 0.27 | 4.07 | 6.36 | 5.47 | 3.06 | 4.93
31 | ATCTCTACGTAACAAGTTCAGTGAAAGAGAGGAC | 0.253 | 0.5 | 0.496 | 0.811 | 1.27 | 0.449 | 0.368 | 0.316 | 0.334 | 0.321
32 | GCAGACAGGTGAATCGCAGGTAACTCAGGGTGGC | -0.281 | -0.0182 | -0.726 | -0.203 | -1.12 | 0.748 | 0.386 | -0.0895 | -0.47 | -0.296
33 | GATACAGGGTCAGCTAGAGGCCAGACTATGGAAA | 4.52 | 2.92 | -0.325 | 2.4 | 0.0441 | 4.49 | 4.01 | 3.55 | 1.29 | 2.19
34 | AATACAGGGTCATCGTAGGCCTGAGTACGCACAG | 7.54 | 5.77 | 1.91 | 4.6 | 1.13 | 5.95 | 6.49 | 5.92 | 2.71 | 4.74
35 | CCTATTTGGTCAGGAGGTCACACACCGGATATGA | 3.94 | 3.62 | 2.35 | 3.64 | 1.25 | 4.34 | 3.42 | 4.03 | 1.66 | 3.23
36 | ATCGAACGGTCGTGAGGTGAGTATACAGAAAGGC | 0.0725 | -0.0756 | -0.243 | -0.299 | -0.457 | 0.134 | 0.66 | -0.0797 | -0.119 | -0.0767
37 | AGAATGCGGTTAAGATCAGGGAAACAGAATACAT | -0.249 | -0.195 | -0.0658 | -0.185 | -0.913 | -0.181 | 0.331 | 0.0448 | 0.301 | 0.258
38 | CAGCCTAGGTTAGGGCCAGTATAGGAGGAACGTT | -0.436 | -0.473 | -0.564 | -0.633 | -1.42 | -0.175 | 0.211 | -0.361 | -0.521 | -0.278
39 | GTACCAAGGTGAATAAGTCGTTGATGAGTAGGCG | 0.544 | 0.243 | -0.143 | -0.0627 | -0.489 | 0.853 | 0.832 | 0.279 | 0.154 | -0.268
40 | GTACCAAGGTGAATAGGTCGTTTATGAGTAGGCG | 0.975 | 1.13 | 0.161 | 0.811 | -0.198 | 2.44 | 1.62 | 1.79 | 0.597 | 1.5
41 | CGATCTAGGTCATTGACAGGACAGTGAATAGTAA | 4.68 | 2.86 | 0.511 | 2.07 | 0.134 | 4.52 | 6.86 | 6.06 | 3.13 | 5.68
42 | ACAGACAGGTGATGAAGGTATCTCAGGCTATCAT | -0.127 | -0.162 | -0.557 | -0.354 | -0.55 | -0.193 | 0.506 | -0.135 | -0.034 | -0.24
43 | ATATGTAGGTTAGCTGGGGTTATTCAGACTAGGC | 1.74 | 3.29 | 0.848 | 2.56 | 1.44 | 3.94 | 4.22 | 3.82 | 1.45 | 2.9
44 | TCATATAGGTAAAGGTGAAAGTAGAACGATATGA | 1.05 | 1.4 | -0.101 | 1.28 | 0.0204 | 3.29 | 4.62 | 4.54 | 4.45 | 4.86
